Compound activity (PubChem)
Shown is part of a subset that was picked to be rich in hits.
PDI inh – inhibitors of human protein disulfide isomerase. AID 588391. PDI insulin aggregation turbidity, A650, 90 min. actives 0.052% (n = 350,000). inhibition, % at 10 µM. P07237;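 active = mean inhibition across replicates of 30% or more, whatever share of single replicates reach that level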
ALR H2O2 inh – blocks human ALR sulfhydryl oxidase activity | P55789 | purified ALR, DTT oxidation, H2O2 HRP-luminol luminescence | inhibition, % (test concentration not listed) | actives 3.8% (n = 290,000);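 active = mean replicate inhibition above about 79%, with every replicate also reaching it, limit read from the data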
ARNT-TACC3 inh – disruptors of human ARNT/TACC3 interaction. Q9Y6A5. AlphaScreen His-ARNT PAS-B/GST-TACC3 binding, luminescence; TACC3 fragment carries E629A point mutation. inhibition, % at 9.99 µM. actives 0.66% (n = 390,000). AID 623870;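 active = mean inhibition of replicates at least 50% and at least half of replicates each reaching 50%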;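 also: 0% = complete ARNT plus TACC3 wells and 100% = ARNT alone without TACC3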
CendR NRP1 mod – modulators of CendR peptide binding to human neuropilin-1 | O14786 | inhibition, % at 25 µM | actives 0.85% (n = 360,000) | FAM-RPARPAR peptide binding to NRP-1, fluorescence polarization;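 active = inhibition or corrected inhibition above about 18%, plus a signal ratio from 0.5 to 1.5, limit read from the data, passing the limit was not always enough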
PglD DTNB – PglD (C. jejuni) enzyme inhibition; purified PglD enzyme, DTNB colorimetric CoA detection; inhibition, % at 12.5 µM; actives 0.098% (n = 360,000); in the data active = inhibition above about 16%, passing the limit was not always enough
ERp5 inh – ERp5 (human) disulfide isomerase inhibition. Q15084. ERp5 insulin aggregation, absorbance 650 nm, 90 min. inhibition, % at 9.99 µM. actives 0.05% (n = 350,000). AID 651711;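 active = mean replicate inhibition above about 25%, with every replicate also reaching it, limit read from the data, passing the limit was not always enough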
An asterisk follows results filed as active.

How did CN(C)CCCNC(=O)C[C@@H]1CC[C@H]2[C@H](COc3ccc(NC(=O)c4ccccc4F)cc3C(=O)N2C)O1 do in these assays?
ARNT-TACC3 inh: -1; PglD DTNB: 1; ERp5 inh: -3

What do the screens show for `COC(=O)COc1ccc2cc(-c3ccccc3)c(=O)oc2c1`?
PDI inh: -2; ARNT-TACC3 inh: -1; CendR NRP1 mod: 11; PglD DTNB: 5; ERp5 inh: 0

Results for Cc1ccc(-n2c(C)csc2=N)cc1 ?
PDI inh: 1; ALR H2O2 inh: 55; CendR NRP1 mod: -7; PglD DTNB: -2

Results for O=C(Nc1cccc(F)c1)N1CC(=O)N2[C@H](CO)[C@@H](c3ccc(-c4ccc(F)cc4)cc3)[C@H]2C1 ?
ERp5 inh: 0

Results for Cn1c(=O)[nH]c(=O)c2c1nc(N1CCCC1)n2CC(O)COc1ccccc1 (stereo unspecified) ?
PDI inh: -3; ALR H2O2 inh: 95*; ARNT-TACC3 inh: -3; CendR NRP1 mod: 2; PglD DTNB: -4; ERp5 inh: 9

What do the screens show for `CC(C)c1ccc(CN(C(=O)c2cccs2)C2CCS(=O)(=O)C2)cc1` (stereo unspecified)?
PDI inh: -2; ALR H2O2 inh: -2; ARNT-TACC3 inh: 10; CendR NRP1 mod: 18*; PglD DTNB: 3; ERp5 inh: 2

How did CCNC(=O)C[C@@H]1CC[C@@H]2[C@H](COC[C@@H](O)CN2Cc2ccncc2)O1 do in these assays?
ARNT-TACC3 inh: -4; PglD DTNB: -3; ERp5 inh: -3

How did CCN(CC)CCCNc1ccc2ncn3c4ccc(O)cc4c(=O)c1c23 do in these assays?
PDI inh: -4; ARNT-TACC3 inh: 74*; CendR NRP1 mod: 145; ERp5 inh: 4

What do the screens show for `COC(=O)c1[nH]c2ccc(Cl)cc2c1NC(=O)C1CC1`?
PDI inh: -4; ALR H2O2 inh: -9; ARNT-TACC3 inh: -12; CendR NRP1 mod: 4; PglD DTNB: -1

How did O=C(CNC(=S)NC(=O)c1ccccc1)c1ccccc1 do in these assays?
PDI inh: 5; ALR H2O2 inh: 79*; ARNT-TACC3 inh: 3; CendR NRP1 mod: 10

How did COC(=O)/C(=N/Nc1ccc(C)cc1)N1CCCc2ccccc21 do in these assays?
PDI inh: 2; ALR H2O2 inh: 99*; ARNT-TACC3 inh: 21; CendR NRP1 mod: 4; ERp5 inh: 2

What do the screens show for `COc1ccc(C2CC(c3ccccc3)=NN2c2ccccc2)c(C(=O)O)c1OC` (stereo unspecified)?
PDI inh: 0; ALR H2O2 inh: 99*; ARNT-TACC3 inh: -11; CendR NRP1 mod: -6; PglD DTNB: -1; ERp5 inh: -3

How did CCN(CC)c1ccc(NC(=O)C2CCCN(S(=O)(=O)c3cnc[nH]3)C2)c(C)c1 (stereo unspecified) do in these assays?
PDI inh: -2; ALR H2O2 inh: 101*; ARNT-TACC3 inh: 0; CendR NRP1 mod: -17; PglD DTNB: -1; ERp5 inh: -8

Results for CN1c2ccc(Br)cc2[C@@H]2[C@@H](CCN2S(=O)(=O)c2cccc(F)c2)[C@H]1CO ?
ARNT-TACC3 inh: -4; PglD DTNB: -1; ERp5 inh: 0

How did CN(C)CCCNC(=O)C[C@@H]1CC[C@@H]2[C@H](COc3ccc(NC(=O)c4ccccc4F)cc3C(=O)N2C)O1 do in these assays?
ARNT-TACC3 inh: 2; PglD DTNB: 1; ERp5 inh: -6

What do the screens show for `CN(C)c1ccc(C(=O)Nc2nc3c(s2)CCCC3)cc1`?
PDI inh: -10; ALR H2O2 inh: 96*; ARNT-TACC3 inh: -2; CendR NRP1 mod: 14; PglD DTNB: -3; ERp5 inh: -1

How did O=C(O)c1cc([N+](=O)[O-])ccc1Oc1ccccc1 do in these assays?
PDI inh: 0; ARNT-TACC3 inh: -1; CendR NRP1 mod: 26*; ERp5 inh: -2

How did O=C(O)[C@H](Cc1ccccc1)NC(=O)N1CCC(Cc2ccccc2)CC1 do in these assays?
PDI inh: 13; ALR H2O2 inh: -6; ARNT-TACC3 inh: -1; CendR NRP1 mod: -3; PglD DTNB: -5; ERp5 inh: -2

How did O=C(O)c1ccccc1C(=O)NCc1ccccc1 do in these assays?
PDI inh: 1; ARNT-TACC3 inh: -27; CendR NRP1 mod: 3; PglD DTNB: -5

Results for O=[N+]([O-])c1ccc(Cc2ccc([N+](=O)[O-])cc2)cc1 ?
PDI inh: -2; ARNT-TACC3 inh: 14; CendR NRP1 mod: -3; ERp5 inh: -5

How did COC(=O)C[C@H]1CC[C@@H]2[C@@H](COc3ccc(NC(=O)c4cnccn4)cc3C(=O)N2C)O1 do in these assays?
PglD DTNB: -1

What do the screens show for `COc1cc([N+](=O)[O-])cc(/C=N/NC(=O)Cn2nccc2C)c1O`?
PDI inh: -9; ALR H2O2 inh: -32; ARNT-TACC3 inh: 71*; CendR NRP1 mod: -12; PglD DTNB: -5; ERp5 inh: inconclusive

What do the screens show for `COc1cc(C=C(C(C)=O)C(C)=O)ccc1O`?
PDI inh: 5; ALR H2O2 inh: 98*; ARNT-TACC3 inh: -4; CendR NRP1 mod: 0; PglD DTNB: 3

Results for NCC[C@@H]1CC[C@@H](NC(=O)C2CCC2)[C@H](CO)O1 ?
ARNT-TACC3 inh: -5; PglD DTNB: 1; ERp5 inh: 0

What do the screens show for `O=C1CSC(=S)N1N=Cc1ccccc1O`?
PDI inh: 1; ARNT-TACC3 inh: 65*; CendR NRP1 mod: -18; ERp5 inh: 0

How did Fc1cccc(F)c1/C=N/NC(=S)Nc1cccnc1 do in these assays?
PDI inh: 4; ALR H2O2 inh: -4; ARNT-TACC3 inh: 3; CendR NRP1 mod: 7; ERp5 inh: -1

Results for C=CCC(Nc1ccccc1)c1ccc(OC)c(OC)c1 (stereo unspecified) ?
ALR H2O2 inh: 96*

What do the screens show for `COc1ccc(S(=O)(=O)Nc2ccc3c(c2)CC(=O)N([C@@H](C)CO)C[C@H](C)[C@H](CN(C)S(=O)(=O)c2ccc(F)cc2)O3)cc1`?
ARNT-TACC3 inh: 3; PglD DTNB: 0

Results for Cc1ccc(S(=O)(=O)/N=C2\C=C(NS(=O)(=O)c3ccccc3)C(=O)c3ccccc32)cc1 ?
PDI inh: 9; ARNT-TACC3 inh: 20; CendR NRP1 mod: 65*; PglD DTNB: 0; ERp5 inh: -1
